# Experimental data as given in PMC9911399, “Two distinct binding modes provide the RNA-binding protein RbFox with extraordinary sequence specificity”.
# Numbering of substitutions follows the chain as printed; changes in the protein carry UniProt numbers. In all, about 16,000 sequences were measured (“ka relative to ugcaugu”: median about 0.0091, highest 2% from about 0.032 on). The entries come from a sample that favours the highest values as a whole.
# B1: GUAGAGU (DNA:RNA)
# RNA: GGGAGACCGGAAUUCAGAUUGUCCGUAGAGUUUAAAUCCCGUCGUAGCCACCA
# DNA 1: CAATCTGAATTCCGGTCTCCC
# DNA 2: TGGTGGCTACGACGGGATT
# B2: GCCUGAC (DNA:RNA)
# RNA: B1 RNA with U26C, A27C, G28U, A29G, G30A, U31C
# DNA 1: CAATCTGAATTCCGGTCTCCC
# DNA 2: TGGTGGCTACGACGGGATT
# B3: UGCUGAC (DNA:RNA)
# RNA: GGGAGACCGGAAUUCAGAUUGUCCUGCUGACUUAAAUCCCGUCGUAGCCACCA
# DNA 1: CAATCTGAATTCCGGTCTCCC
# DNA 2: TGGTGGCTACGACGGGATT
# B4: UGACCGU (DNA:RNA)
# RNA: B1 RNA with G25U, U26G, G28C, A29C
# DNA 1: CAATCTGAATTCCGGTCTCCC
# DNA 2: TGGTGGCTACGACGGGATT
# B5: UGACUGU (DNA:RNA)
# RNA: B1 RNA with G25U, U26G, G28C, A29U
# DNA 1: CAATCTGAATTCCGGTCTCCC
# DNA 2: TGGTGGCTACGACGGGATT
# B6: UGACUGA (DNA:RNA)
# RNA: B1 RNA with G25U, U26G, G28C, A29U, U31A
# DNA 1: CAATCTGAATTCCGGTCTCCC
# DNA 2: TGGTGGCTACGACGGGATT
# B7: UCCUGAC (DNA:RNA)
# RNA: B3 RNA with G26C
# DNA 1: CAATCTGAATTCCGGTCTCCC
# DNA 2: TGGTGGCTACGACGGGATT
# B8: CUGACUG (DNA:RNA)
# RNA: B1 RNA with G25C, A27G, G28A, A29C, G30U, U31G
# DNA 1: CAATCTGAATTCCGGTCTCCC
# DNA 2: TGGTGGCTACGACGGGATT
# B9: UGACUGG (DNA:RNA)
# RNA: B1 RNA with G25U, U26G, G28C, A29U, U31G
# DNA 1: CAATCTGAATTCCGGTCTCCC
# DNA 2: TGGTGGCTACGACGGGATT
# B10: GCCAGAC (DNA:RNA)
# RNA: B3 RNA with U25G, G26C, U28A
# DNA 1: CAATCTGAATTCCGGTCTCCC
# DNA 2: TGGTGGCTACGACGGGATT
# B11: GCCUGAA (DNA:RNA)
# RNA: B3 RNA with U25G, G26C, C31A
# DNA 1: CAATCTGAATTCCGGTCTCCC
# DNA 2: TGGTGGCTACGACGGGATT
# B12: UGACUUG (DNA:RNA)
# RNA: B3 RNA with C27A, U28C, G29U, A30U, C31G
# DNA 1: CAATCTGAATTCCGGTCTCCC
# DNA 2: TGGTGGCTACGACGGGATT
# B13: UGACUGC (DNA:RNA)
# RNA: B3 RNA with C27A, U28C, G29U, A30G
# DNA 1: CAATCTGAATTCCGGTCTCCC
# DNA 2: TGGTGGCTACGACGGGATT
# B14: CGAGAAA (DNA:RNA)
# RNA: B1 RNA with G25C, U26G, G30A, U31A
# DNA 1: CAATCTGAATTCCGGTCTCCC
# DNA 2: TGGTGGCTACGACGGGATT
# B15: GAUAUCG (DNA:RNA)
# RNA: B1 RNA with U26A, A27U, G28A, A29U, G30C, U31G
# DNA 1: CAATCTGAATTCCGGTCTCCC
# DNA 2: TGGTGGCTACGACGGGATT
# B16: GGCGCCU (DNA:RNA)
# RNA: B1 RNA with U26G, A27C, A29C, G30C
# DNA 1: CAATCTGAATTCCGGTCTCCC
# DNA 2: TGGTGGCTACGACGGGATT
# B17: UGCCCAG (DNA:RNA)
# RNA: B3 RNA with U28C, G29C, C31G
# DNA 1: CAATCTGAATTCCGGTCTCCC
# DNA 2: TGGTGGCTACGACGGGATT
# B18: UGCGAGG (DNA:RNA)
# RNA: B1 RNA with G25U, U26G, A27C, U31G
# DNA 1: CAATCTGAATTCCGGTCTCCC
# DNA 2: TGGTGGCTACGACGGGATT
# B19: GUAGCGU (DNA:RNA)
# RNA: B1 RNA with A29C
# DNA 1: CAATCTGAATTCCGGTCTCCC
# DNA 2: TGGTGGCTACGACGGGATT
# B20: UUUAAGG (DNA:RNA)
# RNA: B1 RNA with G25U, A27U, G28A, U31G
# DNA 1: CAATCTGAATTCCGGTCTCCC
# DNA 2: TGGTGGCTACGACGGGATT
# B21: GUCUUAG (DNA:RNA)
# RNA: B3 RNA with U25G, G26U, G29U, C31G
# DNA 1: CAATCTGAATTCCGGTCTCCC
# DNA 2: TGGTGGCTACGACGGGATT
# B22: UGCAUAA (DNA:RNA)
# RNA: B3 RNA with U28A, G29U, C31A
# DNA 1: CAATCTGAATTCCGGTCTCCC
# DNA 2: TGGTGGCTACGACGGGATT
# B23: GUCCUGC (DNA:RNA)
# RNA: B1 RNA with A27C, G28C, A29U, U31C
# DNA 1: CAATCTGAATTCCGGTCTCCC
# DNA 2: TGGTGGCTACGACGGGATT
# B24: UGCAUGA (DNA:RNA)
# RNA: B3 RNA with U28A, G29U, A30G, C31A
# DNA 1: CAATCTGAATTCCGGTCTCCC
# DNA 2: TGGTGGCTACGACGGGATT
# B25: AGAUGCA (DNA:RNA)
# RNA: B3 RNA with U25A, C27A, A30C, C31A
# DNA 1: CAATCTGAATTCCGGTCTCCC
# DNA 2: TGGTGGCTACGACGGGATT
# B26: UGCAUGC (DNA:RNA)
# RNA: B3 RNA with U28A, G29U, A30G
# DNA 1: CAATCTGAATTCCGGTCTCCC
# DNA 2: TGGTGGCTACGACGGGATT
# B27: UGCAUGG (DNA:RNA)
# RNA: B3 RNA with U28A, G29U, A30G, C31G
# DNA 1: CAATCTGAATTCCGGTCTCCC
# DNA 2: TGGTGGCTACGACGGGATT
# B28: UGAUUCA (DNA:RNA)
# RNA: B3 RNA with C27A, G29U, A30C, C31A
# DNA 1: CAATCTGAATTCCGGTCTCCC
# DNA 2: TGGTGGCTACGACGGGATT
# B29: UGCGUGG (DNA:RNA)
# RNA: B3 RNA with U28G, G29U, A30G, C31G
# DNA 1: CAATCTGAATTCCGGTCTCCC
# DNA 2: TGGTGGCTACGACGGGATT
# B30: UUCAUGC (DNA:RNA)
# RNA: B3 RNA with G26U, U28A, G29U, A30G
# DNA 1: CAATCTGAATTCCGGTCTCCC
# DNA 2: TGGTGGCTACGACGGGATT
# B31: UGAUGCA (DNA:RNA)
# RNA: B3 RNA with C27A, A30C, C31A
# DNA 1: CAATCTGAATTCCGGTCTCCC
# DNA 2: TGGTGGCTACGACGGGATT
# B32: UUCAUGG (DNA:RNA)
# RNA: B1 RNA with G25U, A27C, G28A, A29U, U31G
# DNA 1: CAATCTGAATTCCGGTCTCCC
# DNA 2: TGGTGGCTACGACGGGATT
# B33: UGCAGAA (DNA:RNA)
# RNA: B3 RNA with U28A, C31A
# DNA 1: CAATCTGAATTCCGGTCTCCC
# DNA 2: TGGTGGCTACGACGGGATT
# Molecular target: T1, RBFOX1 RRM (Homo sapiens, UniProt Q9NWB1 109-208)
# T1 sequence: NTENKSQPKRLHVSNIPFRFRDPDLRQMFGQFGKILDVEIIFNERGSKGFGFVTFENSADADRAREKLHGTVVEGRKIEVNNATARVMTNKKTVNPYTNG
# Assay: EMSA; HiTS-Eq, 1 nM pool, 10 min; buffer printed only for the single-RNA assays: 10 mM Tris pH 7.5, 150 mM NaCl, 3.4 mM EDTA, 0.001% NP-40, 30 C
# Conditions: tags: His6 N-terminal (pET28a); label: 5' 32P
# How it was run: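 Relative association constants, normalised to the cognate motif, were derived by comparing read counts of each RNA species with those of the control reaction. The RNA sequenced was the free fraction, separated by 8% native PAGE after a 10 min equilibration in 50 µL of 1 nM 5′-radiolabelled RNA (7 randomized nucleotides) with increasing concentrations of purified wild-type or mutant RbFox RRM.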
row,Binder,binding signal
1,B1,0.0112 KA relative to UGCAUGU
2,B2,0.0331 KA relative to UGCAUGU
3,B3,0.0249 KA relative to UGCAUGU
4,B4,0.0185 KA relative to UGCAUGU
5,B5,0.032 KA relative to UGCAUGU
6,B6,0.0256 KA relative to UGCAUGU
7,B7,0.0129 KA relative to UGCAUGU
8,B8,0.0302 KA relative to UGCAUGU
9,B9,0.0284 KA relative to UGCAUGU
10,B10,0.0114 KA relative to UGCAUGU
11,B11,0.0276 KA relative to UGCAUGU
12,B12,0.0454 KA relative to UGCAUGU
13,B13,0.039 KA relative to UGCAUGU
14,B14,0.00724 KA relative to UGCAUGU
15,B15,0.0155 KA relative to UGCAUGU
16,B16,0.00816 KA relative to UGCAUGU
17,B17,0.0164 KA relative to UGCAUGU

row,Binder,binding signal
1,B18,0.0231 KA relative to UGCAUGU
2,B19,0.0174 KA relative to UGCAUGU
3,B20,0.0043 KA relative to UGCAUGU
4,B21,0.0121 KA relative to UGCAUGU
5,B22,0.00891 KA relative to UGCAUGU
6,B23,0.0203 KA relative to UGCAUGU
7,B24,0.913 KA relative to UGCAUGU
8,B25,0.0164 KA relative to UGCAUGU
9,B26,1.02 KA relative to UGCAUGU
10,B27,0.965 KA relative to UGCAUGU
11,B28,0.0154 KA relative to UGCAUGU
12,B29,0.0211 KA relative to UGCAUGU
13,B30,0.0106 KA relative to UGCAUGU
14,B31,0.0332 KA relative to UGCAUGU
15,B32,0.00704 KA relative to UGCAUGU
16,B33,0.0113 KA relative to UGCAUGU
